Source: PubChem BioAssay (Broad Institute)
C diff HTS: inhibitors of Clostridium difficile growth; Clostridium difficile clinical isolate growth, OD600, 24 h; active compounds read low; growth activity, negative = inhibition, % at 16 µg/mL (by protocol); actives 0.25% (n = 86,000);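 active = mean growth activity at or below -80% and every replicate also at or below -80%; inconclusive = mean at or below -80% but some replicate above -80%; inactive = mean growth activity above -80%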;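 note: 0% = DMSO wells and -100% = levofloxacin 16 µg/mL wells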
T cruzi growth-1: blocks T. cruzi growth in NIH3T3 culture; T. cruzi beta-gal in NIH3T3, GalScreen luminescence, 90 h; inhibition, % at 8.34 µM; actives 5.9% (n = 77,000);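 active = mean inhibition above about 93%, with at least 55% of replicates each passing it, limit read from the data, passing the limit was not always enough; inconclusive = only one of those two conditions holds; inactive = neither condition holds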
Pf Dd2 growth: blocks growth of Plasmodium falciparum Dd2 parasites | P. falciparum Dd2 growth, SYBR Green, 72 h; active compounds read low | activity change, % at 10 µM | actives 2.3% (n = 94,000) | AID 1159554; in the data active = activity change below about -80%; inconclusive = no clear call, values can overlap the other calls
T cruzi growth-2: inhibitors of T. cruzi proliferation | AID 651739 | T. cruzi beta-gal in NIH3T3, GalScreen luminescence, 90 h | inhibition, % at 8.35 µM | actives 72% (n = 5,600) | shares compounds with T cruzi growth-1;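 active = mean replicate inhibition above about 95% and at least 55% of replicates individually reaching it, limit read from the data; inconclusive = only one of the two criteria is met; inactive = neither criterion is met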
T cruzi growth-3: blocks T. cruzi growth in NIH3T3 host cells | AID 651740 | actives 21% (n = 5,600) | T. cruzi beta-gal in NIH3T3, GalScreen luminescence, 90 h | shares compounds with T cruzi growth-1 | inhibition, % at 2.09 µM;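 active = mean inhibition above about 95%, with at least 55% of replicates also reaching it, limit read from the data; inconclusive = meets just one of the two conditions; inactive = meets neither condition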;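 note: plate controls were neutral control median for no effect and positive control median for full effect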
3T3 cytotox: kills mouse NIH/3T3 fibroblasts | actives 14% (n = 5,600) | AID 651742 | cytotoxicity (signal decrease), % at 8.35 µM | shares compounds with T cruzi growth-1 | NIH/3T3 viability, CellTiter-Glo ATP luminescence, 90 h;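 active = mean signal decrease across replicates above about 35% based on untreated-well scatter, with enough replicates individually passing, limit read from the data; inconclusive = no rule stated though some were filed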;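 note: 0% = median of neutral control wells and 100% = median of positive control wells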
NIH3T3 tox 2: cytotoxicity in mouse NIH/3T3 fibroblasts | NIH/3T3 viability, CellTiter-Glo ATP luminescence, 90 h | inhibition, % at 24.9 µM | actives 56% (n = 5,600) | AID 651744 | shares compounds with T cruzi growth-1;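 active = mean loss of cell viability signal at or above a set limit, and enough replicates individually reaching it; inconclusive = meets only the mean limit or only the replicate share; inactive = meets neither condition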;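 note: 0% = median of neutral control wells and 100% = median of positive control wells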
* marks the source's active call; other numbers are inactive results; ? = inconclusive; . = no result given. Most compounds without a hit are left out; they make up all but 6.7% or so of the library.

SMILES | C diff HTS | T cruzi growth-1 | Pf Dd2 growth | others
C[C@@H]1CN([C@@H](C)CO)C(=O)c2cc(C#Cc3ccccc3F)cnc2O[C@@H]1CN(C)C(=O)Cc1ccccc1 | 10.3 | 70.6 | -53.0
O=C(C[C@H]1CC[C@@H](NC(=O)CN2CCOCC2)[C@H](CO)O1)NC1CCCCC1 | . | -2.6 | 7.0
COc1ccc(NC(=O)N2CCCCN3[C@H](C2)[C@@H](c2ccc(-c4ccccc4F)cc2)[C@@H]3CO)cc1 | 27.8 | 57.9 | -5.6
COc1ccc(S(=O)(=O)N[C@H]2CC[C@@H](CCn3cc(-c4ccccc4F)nn3)O[C@@H]2CO)cc1 | -3.3 | -8.9 | -42.7
O=C(CN1CCOCC1)N1CCCCN2[C@H](C1)[C@@H](c1ccc(/C=C/c3ccccc3)cc1)[C@@H]2CO | -8.1 | 83.0 | -11.8
CC(C)CC#Cc1ccc2c(c1)O[C@H](CN(C)Cc1ccccc1F)[C@H](C)CN([C@H](C)CO)S2(=O)=O | . | ? | -44.1 | T cruzi growth-2=97.8*;T cruzi growth-3=112.8*;3T3 cytotox=-8.7;NIH3T3 tox 2=105.4*
COc1ccc(NC(=O)N(C)C[C@@H]2OCCCC[C@@H](C)Oc3ccc(NS(=O)(=O)c4ccccc4)cc3C(=O)N([C@H](C)CO)C[C@H]2C)cc1 | 9.8 | 92.5 | -7.1
C[C@@H]1CN([C@@H](C)CO)S(=O)(=O)c2ccc(C3=CCCC3)cc2O[C@@H]1CN(C)C(=O)c1ccc(F)cc1 | 0.5 | . | 13.5
COc1ccccc1-c1ccc2c(c1)[C@H]1[C@H](CCN1C(=O)C1CC1)[C@@H](CO)N2 | -1.2 | 98.5* | 4.4 | T cruzi growth-2=107.1*;T cruzi growth-3=87.7;3T3 cytotox=-7.2;NIH3T3 tox 2=1.0
C[C@@H]1CN([C@@H](C)CO)S(=O)(=O)c2ccc(-c3cccc(C(=O)N(C)C)c3)cc2O[C@H]1CN(C)C(=O)Cc1ccccn1 | -8.4 | . | -2.2
CC(C)C#Cc1ccc2c(c1)O[C@@H](CN(C)C(=O)C1CCCCC1)[C@@H](C)CN([C@H](C)CO)S2(=O)=O | 8.8 | 80.3 | -29.1
C[C@H]1CN([C@@H](C)CO)S(=O)(=O)c2ccc(C3=CCCCC3)cc2O[C@@H]1CN(C)C(=O)c1ccc(F)cc1 | -0.6 | 114.6* | -39.5 | T cruzi growth-2=110.2*;T cruzi growth-3=102.4*;3T3 cytotox=47.0*;NIH3T3 tox 2=95.9*
CC(C)NC(=O)N1[C@@H](CO)[C@H](c2ccccc2)[C@@H]1CNC(=O)CN(C)C | -3.5 | 37.7 | 8.7
COc1ccc2c3c(n(C)c2c1)[C@H](CO)N(Cc1ccccc1OC)CC31CN(CC2CC2)C1 | 10.6 | . | -49.0
CO[C@@H]1CN(C)C(=O)c2ccc(NC(=O)Nc3ccccc3F)cc2OC[C@@H](C)N(Cc2ccccc2F)C[C@H]1C | . | 116.7* | -90.3* | T cruzi growth-2=106.4*;T cruzi growth-3=111.0*;3T3 cytotox=-2.6;NIH3T3 tox 2=-0.7
COc1cccc(S(=O)(=O)N(C)C[C@H]2OCc3cn(nn3)CCCC(=O)N([C@@H](C)CO)C[C@H]2C)c1 | 3.1 | 42.9 | -2.1
COc1ccccc1-c1ccc([C@H]2[C@H](CO)N3CCCCN(C(=O)CN4CCOCC4)C[C@@H]23)cc1 | -4.0 | 100.3* | -3.2 | T cruzi growth-2=78.5;T cruzi growth-3=40.1;3T3 cytotox=19.1;NIH3T3 tox 2=30.6*
O=C(c1cnccn1)N1CC(=O)N2[C@H](CO)[C@H](c3ccc(C#CCc4ccccc4)cc3)[C@H]2C1 | -6.5 | . | -17.9
COc1cccc(C#Cc2ccc([C@@H]3[C@@H](C#N)N(C(=O)C4CCC4)[C@H]3CO)cc2)c1 | 15.1 | 91.0 | -49.6
O=C(c1cccc(F)c1)N1CC[C@@H]2[C@H](CO)Nc3ccc(-c4ccccc4F)cc3[C@@H]21 | -6.6 | 30.8 | 9.4
COc1ccc(S(=O)(=O)N[C@H]2C=C[C@H](CC(=O)NCCc3ccncc3)O[C@@H]2CO)cc1 | 0.5 | 51.9 | -20.1
